HT1080 IDH1KD tx – kills HT-1080 cells with IDH1 knockdown; HT-1080 IDH1 knockdown viability, ATP luminescence, 48 h; Potency, µM (doses to about 46.1 µM), for inactives: at the top dose activity, negative = toxicity, hits mostly cytotoxic; 360,000 tested, 2% active; AID 686971;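 also: potency is read from the fitted curve at half-maximal effect; 0% = DMSO wells and -100% = cell-free medium wells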
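After a 2 h attachment period, IDH1KD HT-1080 cells took pin-transferred compound for 48 h at 37 °C; ATP-based luminescence after 10 min room-temperature reagent incubation reported viability.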
DT40 TDP1 no CPT – qHTS for Inhibitors of human tyrosyl-DNA phosphodiesterase 1 (TDP1): qHTS in cells in absence of CPT. DT40 Tdp1-/- hTDP1 cells, no CPT, ATP luminescence, 48 h. Potency, µM (titrated, usually from 46.2 µM), for the others: top-dose activity change, negative = growth inhibition, usual class: inhibitors. 420,000 tested, 15% active. AID 686978, 2013; also: potency is read from the fitted curve at half-maximal effect; nearly all actives have a fitted effect of over 55% in size
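Compound effects on proliferation are scored in DT40 Tdp1-/-;hTDP1 cells in the absence of CPT. ATP levels (CellTiter-Glo luminescence) are recorded after a ≥48 hr, 37 °C incubation.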
IL-1B inflam inh – blocks inflammasome-driven IL-1 beta release; THP-1 LPS/ATP IL-1B secretion, AlphaLISA, 16 h; active compounds read low; 360,000 tested, 4.7% active; activity change, % at 57.5 µM; in the data active = activity change below about -50%; inconclusive = mostly about -30% to -49%
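Secreted IL-1B measured by AlphaLISA bead assay after 16 h compound exposure of THP-1 cells; compounds (final up to 57.5 uM) added 1 h before LPS (250 ng/mL) and ATP (1.25 mM) stimulation; lower signal means less secretion.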
HT1080-NT tox – kills 2HG-producing HT-1080-NT fibrosarcoma cells; AID 686970; HT-1080-NT fibrosarcoma viability, CellTiter-Glo ATP luminescence, 48 h; Potency, µM (top dose mostly 46.1 µM), inactives show at the top dose activity, negative = less viability, actives largely listed as cytotoxic; 360,000 tested, 1.6% active;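 also: NT is the 2HG producing partner of a matched IDH1 knockdown line; potency is read from the fitted curve at half-maximal effect; 0% = DMSO-treated cells and -100% = media-only wells without cells; nearly all actives have a fitted effect of over 55% in size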
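Fibrosarcoma NT cells, 750 per well in 5% FBS RPMI, were exposed to compound for 48 hours. Viability: CellTiter-Glo luminescence.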
12-LOX inh – blocks human arachidonate 12S-lipoxygenase | P18054 | purified 12hLO, xylenol orange hydroperoxide absorbance | Potency, µM (highest dose often 108 µM), for the others: at the highest dose activity change, negative = inhibition, usual class: inhibitors | 580,000 tested, 1.1% active; also: potency is read from the fitted curve at half-maximal effect
Target sequence (P18054 whole entry, looked up): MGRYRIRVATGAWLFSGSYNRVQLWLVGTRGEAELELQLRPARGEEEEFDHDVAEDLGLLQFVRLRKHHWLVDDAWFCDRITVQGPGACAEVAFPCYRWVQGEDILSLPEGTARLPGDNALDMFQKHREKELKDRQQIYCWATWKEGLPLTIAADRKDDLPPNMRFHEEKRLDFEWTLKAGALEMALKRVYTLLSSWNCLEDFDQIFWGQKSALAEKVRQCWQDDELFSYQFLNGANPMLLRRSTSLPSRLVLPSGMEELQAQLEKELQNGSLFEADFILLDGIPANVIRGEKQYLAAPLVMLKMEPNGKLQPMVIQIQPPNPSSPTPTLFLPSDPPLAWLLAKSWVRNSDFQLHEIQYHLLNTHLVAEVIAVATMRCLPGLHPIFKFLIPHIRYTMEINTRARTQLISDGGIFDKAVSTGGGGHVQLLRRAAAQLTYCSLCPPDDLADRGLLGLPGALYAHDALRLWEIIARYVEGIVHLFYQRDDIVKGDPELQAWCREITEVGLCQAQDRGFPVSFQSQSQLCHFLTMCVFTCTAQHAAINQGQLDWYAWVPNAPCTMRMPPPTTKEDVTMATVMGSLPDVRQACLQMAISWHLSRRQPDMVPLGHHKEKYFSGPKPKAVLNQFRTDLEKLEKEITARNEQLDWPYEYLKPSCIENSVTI
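Purified human 12hLO at 150 nM in 25 mM Hepes, 0.01% Triton X-100, pH 7.0, preincubated 15 min at room temperature with compound. Reaction started with 40 uM arachidonic acid, 30 min at room temperature. Hydroperoxide measured by Fe-xylenol orange, 573/405 nm absorbance ratio.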
DT40 TDP1 CPT – growth inhibition of DT40 Tdp1-/-;hTDP1 cells with camptothecin (screen for TDP1 inhibitors) | 420,000 tested, 12% active | chicken DT40 Tdp1-/-;hTDP1 cells + 20 nM CPT, ATP luminescence, 48 h | AID 686979 | Potency, µM (top dose mostly 46.2 µM), without a hit: at the top dose activity change, negative = growth inhibition, hits mostly inhibitors; also: potency is read from the fitted curve at half-maximal effect; nearly all actives have a fitted effect of over 55% in size
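Cell growth measured by CellTiter-Glo luminescence after a minimum 48 h, 37 C compound exposure with 20 nM CPT in Tdp1-knockout DT40 cells stably expressing hTDP1, seeded 400/well; qHTS titration format.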
Numbers without * were called inactive; u = inconclusive; x = no result given; [ ] = another dose, or the depositor's remark. The entries come from a sample that favours hits as a whole. Unless noted, calls follow the shape of the dose curve; as a rule, active = well fitted curve in the direction sought with a large enough effect; inconclusive = small, poorly fitted or top-dose-only effect, or another doubt; inactive = no such curve, though single readings can be large; an effect the other way counts as inactive or inconclusive. Unless noted, % is scaled to controls: 0 for no effect and ±100 for the full control effect.

SMILES | HT1080 IDH1KD tx | DT40 TDP1 no CPT | IL-1B inflam inh | HT1080-NT tox | 12-LOX inh | DT40 TDP1 CPT
CCCC(=O)Nc1ccc2oc(-c3ccc(F)cc3)nc2c1 | x | x | x | x | -6% | x
COc1ccccc1Nc1nc2ccccc2nc1NS(=O)(=O)c1ccc(F)cc1 | x | x | x | x | -18% | x
COc1ccccc1NC(=O)c1c(NCc2ccc(C)o2)sc2c1CCCCC2 | x | 6.5µM* | x | x | u | 5.8µM*
CN(C)CCCN(C(=O)c1ccc(C(=O)c2ccccc2)cc1)c1nc2cc3c(cc2s1)OCO3 | u | 23µM* | -68* | u | -29% | 16µM*
CC1CCC(N2CC(=O)N(C3CCCC3)C(c3ccc(Cl)cc3)C2=O)CC1 (stereo unspecified) | x | 16µM* | x | x | -24% | u
N#Cc1c(SCCN2CCOCC2)nc(N2CCCCC2)c2c1CCCC2 | x | x | x | x | 0.79µM* | x
CC1(C(=O)NCc2cccc(Cl)c2)CCc2cnc(N3CCOCC3)nc21 (stereo unspecified) | x | x | x | x | -3%[176 µM] | x
CCCCCn1cnc2c(sc3nc4c(cc32)CSC(C)(C)C4)c1=O | -2% | 10µM* | 9 | -9% | -20% | u
COc1ccc(NC(=O)CN(C)C(=O)c2cc(-c3ccncc3)nc3ccccc23)cc1 | -22% | u | -20 | -10% | 10% | -28%
CC[C@]12c3[nH]c4cc(-c5ccco5)ccc4c3CCN1C(=O)[C@@H](CC(=O)NCc1cccc(C(F)(F)F)c1)C[C@@H]2C(=O)N1CCN(C(=O)C2CC2)CC1 | u | u | 0 | -26% | -24% | 16µM*
Cc1ccc(NC(C)(C)c2nnnn2-c2ccc(C)cc2)cc1 | x | x | x | x | 28% | x
CC1CCCC(NC(=O)C2CC(=O)N(Cc3ccccc3)C2)C1C (stereo unspecified) | 11% | 25% | 26 | 19% | 4% | -4%
Clc1ccc(-c2nc3ccccc3nc2-c2ccccc2)cc1 | 18% | 21µM* | -11 | 1% | -19% | u
COc1ccc(C2CC(=O)C(c3ccc4ccccc4c3)=CN2Cc2ccccc2)cc1 (stereo unspecified) | x | x | x | x | -6% | x
CCCCOc1ccc(-c2cc(C(=O)NNC(=S)NCC)c3ccccc3n2)cc1 | u | 21µM* | u | 18µM* | u | 23µM*
C#CCOCCOCCOCCNc1nc(N2CCN(C(=O)CCCCCCCCCCNC(=O)[C@H]([C@@H](C)CC)n3cc(CCCCCN)nn3)CC2)nc(N2CCN(C(=O)CCCCCCCCCCNC(=O)[C@H](CCCCN)n3cc(CCCC(=O)O)nn3)CC2)n1 | -9% | -26% | -88* | 9% | x | -21%
Cc1nc(NC(C)c2ccccc2)c2c3c(sc2n1)CCC3 (stereo unspecified) | -2% | 16µM* | -1 | -1% | x | 16µM*
CCOc1ccc(CNC(=O)c2ccccc2NC(=O)c2nsc3ccccc23)cc1 | x | 18µM* | x | x | -14% | 21µM*
Cc1cc(C)cc(C(=O)NC(CC(N)=O)c2ccc(N3CCC(Br)CC3)c([N+](=O)[O-])c2)c1 (stereo unspecified) | 6% | u | 1 | 17% | -27% | u
CCc1ccc(-c2nc(SCC(=O)NCC3CCCO3)c(-c3ccc(C)cc3)[nH]2)cc1 (stereo unspecified) | x | u | x | x | -10% | -16%
O=C(O)c1ccc(NC(=O)c2cccc(NC(=O)c3cccs3)c2)cc1 | 0% | 9% | 2 | 7% | x | 8%
CCOc1cc(CNCCSc2nnnn2C)cc(Br)c1OCc1ccccc1F | u | 13µM* | -65* | u | u | 16µM*

Screening data as filed in PubChem.
